Experimental data from the supplement of paper PMC8975748.
Structures can show the parent of a compound that is named as a salt.

system: Saccharomyces cerevisiae BY4741 SeMeCo community; assay: z-score of subpopulation abundance vs DMSO median, subpopulation auxotrophic for HM; higher = larger share of this subpopulation than in DMSO controls; conditions: 10 µM; 24 h; SM minimal medium; subpopulation (auxotrophy): HM
Experimental: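 Fluorescent four-plasmid SeMeCo (self-establishing metabolically cooperating S. cerevisiae BY4741 community; plasmids pH-mRuby2, pL-mWasabi, pU-eCFP, pM-TagRFP657) was grown 24 h in minimal SM medium with each Selleck FDA-approved drug at 10 µM in 384-well plates. Cells were fixed and imaged by high-content confocal microscopy. For each auxotrophic subpopulation (and the prototroph), a z-score gives the deviation from the DMSO vehicle-control population median.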

Point of comparison: CCOc1cc(NC(C)=O)ccc1C(=O)OC [Ethopabate], “z-score of subpopulation abundance” value -0.11. Against it:
- CC1(C)S[C@@H]2[C@H](NC(=O)[C@H](N)c3ccccc3)C(=O)N2[C@H]1C(=O)OCOC(=O)[C@@H]1N2C(=O)C[C@H]2S(=O)(=O)C1(C)C [Sultamicillin Tosylate] — higher, 0.76
- Cc1nc(Nc2ccc(F)cc2)nc(N2CCc3ccccc3C2C)c1C (stereo not given) [Revaprazan Hydrochloride] — lower, -0.33
- CC[C@H]1OC(=O)[C@H](C)[C@@H](O[C@H]2C[C@@](C)(OC)[C@@H](O)[C@H](C)O2)[C@H](C)[C@@H](O[C@@H]2O[C@H](C)C[C@H](N(C)C)[C@H]2O)[C@](C)(O)C[C@@H](C)/C(=N\OCOCCOC)[C@H](C)[C@@H](O)[C@]1(C)O [Roxithromycin] — higher, 0.24
- CC(=O)O[C@]1(C(C)=O)CC[C@H]2[C@@H]3C[C@H](C)C4=CC(=O)CC[C@]4(C)[C@H]3CC[C@@]21C [Medroxyprogesterone acetate] — higher, 0.17
- CCOC(=O)C1=C(C)NC(C)=C(C(=O)OC)C1c1cccc(Cl)c1Cl (stereo not given) [Felodipine] — higher, 4.69
- Nc1nc2[nH]cc(CCc3ccc(C(=O)N[C@@H](CCC(=O)O)C(=O)O)cc3)c2c(=O)[nH]1 [Pemetrexed Disodium Hydrate] — lower, -4.93
- CS(=O)(=O)c1ccc([C@@H](O)[C@@H](CO)NC(=O)C(Cl)Cl)cc1 [Thiamphenicol] — lower, -0.5
- O=C1OCCN1/N=C/c1ccc([N+](=O)[O-])o1 [Furazolidone] — higher, 0.39
- CN(C)CCc1c[nH]c2ccc(C[C@H]3COC(=O)N3)cc12 [Zolmitriptan] — lower, -1.06
- CCC(=O)O[C@@H]1CC(=O)O[C@H](C)C/C=C/C=C/[C@H](O)[C@H](C)C[C@H](CC=O)[C@H](O[C@@H]2O[C@H](C)[C@@H](O[C@H]3C[C@@](C)(O)[C@@H](OC(=O)CC)[C@H](C)O3)[C@H](N(C)C)[C@H]2O)[C@H]1OC [Midecamycin] — higher, 1.3
- C[C@]12CC[C@@H]3c4ccc(O)cc4CC[C@H]3[C@@H]1C[C@@H](O)[C@@H]2O [Estriol] — lower, -0.18
- CC(=O)[C@@]1(O)CC[C@H]2[C@@H]3C[C@H](C)C4=CC(=O)CC[C@]4(C)[C@H]3CC[C@@]21C [Medroxyprogesterone] — higher, -0.02
- CN(C)CCCC1(c2ccc(F)cc2)OCc2cc(C#N)ccc21 (stereo not given) [Citalopram HBr] — lower, -0.81
- COC(=O)C1=C(C)NC(C)=C(C(=O)OC(C)C)C1c1cccc2nonc12 (stereo not given) [Isradipine] — lower, -0.24
- CN[C@@H]1[C@H](O[C@H]2[C@H](O[C@H]3[C@H](O)[C@@H](O)[C@H](NC(=N)N)[C@@H](O)[C@@H]3NC(=N)N)O[C@@H](C)[C@]2(O)CO)O[C@@H](CO)[C@H](O)[C@H]1O [Dihydrostreptomycin sulfate] — lower, -0.91
- CO[C@H]1C[C@@H]2CC[C@@H](C)[C@@](O)(O2)C(=O)C(=O)N2CCCC[C@H]2C(=O)O[C@H]([C@H](C)C[C@@H]2CC[C@@H](OC(=O)C(C)(CO)CO)[C@H](OC)C2)CC(=O)[C@H](C)/C=C(\C)[C@@H](O)[C@@H](OC)C(=O)[C@H](C)C[C@H](C)/C=C/C=C/C=C/1C — higher, 23.9
- C[C@](N)(Cc1ccc(O)c(O)c1)C(=O)O [Methyldopa] — lower, -0.81
- CC[C@H]1OC(=O)[C@H](C)[C@@H](O[C@H]2C[C@@](C)(OC)[C@@H](O)[C@H](C)O2)[C@H](C)[C@@H](O[C@@H]2O[C@H](C)C[C@H](N(C)C)[C@H]2O)[C@](C)(O)C[C@@H](C)CN(C)[C@H](C)[C@@H](O)[C@]1(C)O [Azithromycin] — lower, -0.55
- O=C(O[C@H]1CN2CCC1CC2)N1CCc2ccccc2[C@@H]1c1ccccc1 [Solifenacin succinate] — higher, 0
- CC[C@H]1OC(=O)[C@H](C)[C@@H](O[C@H]2C[C@@](C)(OC)[C@@H](O)[C@H](C)O2)[C@H](C)[C@@H](O[C@@H]2O[C@H](C)C[C@H](N(C)C)[C@H]2O)[C@](C)(O)C[C@@H](C)[C@@H]2N[C@@H](COCCOC)O[C@H]([C@H]2C)[C@]1(C)O [Dirithromycin] — lower, -0.53
- CC(=O)NS(=O)(=O)c1ccc(N)cc1 [Sulfacetamide Sodium] — higher, 0.1
- COC(=O)C1=C(C)NC(C)=C(C(=O)OCCN2CCN(C(c3ccccc3)c3ccccc3)CC2)C1c1cccc([N+](=O)[O-])c1 (stereo not given) [Manidipine] — higher, 2.14
- Cc1c(S(=O)(=O)O)oc2c1C(=O)C(=O)c1c-2ccc2c1CCCC2(C)C [Tanshinone IIA sulfonate (sodium)] — lower, -0.31
- O=C1CN2Cc3c(ccc(Cl)c3Cl)N=C2N1 [Anagrelide HCl] — lower, -0.37
- COc1ccc2cc([C@H](C)C(=O)O)ccc2c1 [Naproxen] — lower, -0.37
- CN(C)CCC[C@@]1(c2ccc(F)cc2)OCc2cc(C#N)ccc21 [Escitalopram Oxalate] — lower, -0.98
- Cc1ccc(Sc2ccccc2N2CCNCC2)c(C)c1 — lower, -0.62
- C#CCN[C@@H]1CCc2ccccc21 [Rasagiline Mesylate] — lower, -0.43
- CC[C@H](C)C(=O)O[C@H]1C[C@H](O)C=C2C=C[C@H](C)[C@H](CC[C@@H](O)C[C@@H](O)CC(=O)O)[C@H]21 [Pravastatin] — higher, 0.47
- C[C@@H](O)[C@H]1C(=O)N2C(C(=O)O)=C(S[C@@H]3CN[C@H](CNS(N)(=O)=O)C3)[C@H](C)[C@H]12 [Doripenem Hydrate] — lower, -0.76
- O=C(O)CCC(=O)c1ccc(-c2ccccc2)cc1 [Fenbufen] — higher, -0.02
- CCOc1ccc2nc3cc(N)ccc3c(N)c2c1 [Ethacridine lactate monohydrate] — higher, 5.32
- CCn1cc(C(=O)O)c(=O)c2cc(F)c(N3CCNCC3)nc21 [Enoxacin Sesquihydrate] — higher, 0.03
- Nc1ccc(C(=O)O)c(O)c1 [4-Aminosalicylic acid] — higher, 0.06
- Cn1c([N+](=O)[O-])cnc1COC(N)=O [Ronidazole] — lower, -1.32
- CC1(C)S[C@@H]2[C@H](NC(=O)Cc3ccccc3)C(=O)N2[C@H]1C(=O)O.CCN(CC)CCOC(=O)c1ccc(N)cc1 [Penicillin G Procaine] — higher, 0.69
- O=C1[C@@H]2[C@H]3CC[C@H](C3)[C@@H]2C(=O)N1C[C@@H]1CCCC[C@H]1CN1CCN(c2nsc3ccccc23)CC1 [lurasidone] — lower, -0.31
- CN1CCN(c2c(F)cc3c(=O)c(C(=O)O)cn4c3c2OCN4C)CC1 [Marbofloxacin] — lower, -0.43
- O=C1C(=O)c2ccccc2C(O)=C1C1CCC(c2ccc(Cl)cc2)CC1 (stereo not given) [Atovaquone] — higher, 0.9
